About 3,500 (0.97%) of roughly 360,000 compounds were called active.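 Rule for the calls: active = activation above a per-plate cutoff, the mean activation of sample wells on that plate plus 3 SD (cut at about 8% in these data); inactive = the rest.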 The full list was thinned out, with actives kept by preference.

The target in the experiment is Melanocortin receptor 4 (Homo sapiens) (UniProt P32245). The experiment can be described thus: MC4R agonists recruiting beta-arrestin, primary screen, cell-based, luminescence, agonist arm of biased-ligand search (AID 540308). The conditions noted are these: U2OS MC4R beta-arrestin complementation, at 8.9 µM, stronger effect = higher value, percent of melanotan II response, DMSO zero.
Sequence of Melanocortin receptor 4 (Homo sapiens) (P32245 whole entry, looked up): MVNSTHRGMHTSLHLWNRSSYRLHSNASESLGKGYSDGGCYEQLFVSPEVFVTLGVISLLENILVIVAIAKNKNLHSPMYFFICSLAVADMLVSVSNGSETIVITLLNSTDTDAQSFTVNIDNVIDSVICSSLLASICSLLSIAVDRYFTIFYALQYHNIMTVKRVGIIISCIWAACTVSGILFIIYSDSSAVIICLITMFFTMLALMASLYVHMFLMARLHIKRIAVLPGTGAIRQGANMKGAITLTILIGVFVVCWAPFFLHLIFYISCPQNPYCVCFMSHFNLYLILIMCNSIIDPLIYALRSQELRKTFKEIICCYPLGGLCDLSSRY
Take `C#CCNC(=O)[C@H](Cc1ccc(C(=O)c2ccccc2)cc1)NC(=O)OC(C)(C)C`: the activation is -0.75% (inactive).
`CCc1nc2c(OCc3ccc(Cl)cc3Cl)cccn2c1N(C)C(=O)C(C)C`: the activation is -0.09% (inactive).
As to `O=CNc1cc(-c2ccc(C(=O)N3CCOCC3)cc2)cn2c(-c3ccc(F)cc3)cnc12`, the activation is 0.33% (inactive).
Consider `COc1cccc2cc(-c3cc(=O)oc4cc(C)c(O)cc34)oc12`, for which the activation was 1.6% (inactive).
With `COc1cc(SC)ccc1C(=O)Nc1nc(C)cs1`, the activation is -0.94% (inactive).
With `Cc1c(C(=O)NCC2CC2)sc(=O)n1Cc1cccc(F)c1`, the activation is 1.11% (inactive).
The value for `CCCNC(=O)C1(C)CCN1C(=O)Cc1ccc(-c2ccccc2)cc1` (stereo not given) was -0.78% (inactive); that for `CCN(CC)S(=O)(=O)c1ccc(C)c(NC(=O)COc2ccc(Br)cc2Cl)c1` was 13.4% (active); that for `Cc1cc(Br)ccc1NC(=O)CCCOc1cc(=O)n(C)c2ccccc12` was -1.42% (inactive).
`O=C(Nc1cccc2cccnc12)c1ccc2sc([C@H]3C[C@H](O)[C@@H](CO)O3)nc2c1`: the activation was 0.55% (inactive).
To `Cc1c(C#N)c(NC(=O)c2ccccc2)n(Cc2ccccc2)c1C` belongs 1.54% (inactive); to `CCCC(=O)N1CCC1(C)C(=O)NCc1ccc(C(C)C)cc1` (stereo not given), 1.64% (inactive).
The value for `COc1ccccc1-c1cc(NC(C)=O)c2ncc(-c3ccc(F)cc3)n2c1` was 10.3% (active); that for `CS(=O)(=O)c1cccc(-c2ccc3nncn3c2)c1` was 0.6% (inactive).
To `OC(c1ccc(Cl)c(F)c1)c1ncc(-c2ccccc2Cl)[nH]1` (stereo not given) belongs 5.44% (inactive).
For the compound `COc1cc(/C=C2\Oc3ccc(C#Cc4ccc(O)cc4)cc3C2=O)cc(OC)c1`, the activation is 10.2% (active).
The value for `COc1cc(/C=C(/NC(=O)c2ccccc2)C(=O)Nc2cccc(O)c2)c([N+](=O)[O-])cc1OC` was 0.1% (inactive).
With `O=C(COC(=O)c1ccccc1Cl)NC1CCCCCCC1`, the activation is -2.78% (inactive).
To `CCc1ccc(OC2(C)CCN(CCOc3ccc(C)cc3)C2)cc1` (stereo not given) belongs 3.54% (inactive).
To `N#Cc1cccc(NC(=O)c2cc(C3CCCCN3C(=O)CCc3ccccc3)on2)c1` (stereo not given) belongs -1.43% (inactive); to `N/C(=N\OC(=O)Cc1ccccc1[N+](=O)[O-])c1ccc(Br)cc1`, -1.47% (inactive).
Consider `O=C(c1cc(-c2ccc(O)cc2)on1)N1CCOCC1`, for which the activation was -1.26% (inactive).
Regarding `COc1cccc(CNCCc2c[nH]c3ccccc23)c1OCc1ccccc1F`, the activation is 10.3% (active).
Take `CC(C)Oc1cc(F)ccc1-c1cc(C(=O)Nc2ccc(F)cc2)[nH]n1`: the activation was -0.4% (inactive).
For the compound `CC(=O)Nc1ccc(-c2ccnc3c2CC(C(=O)NC(C)C)O3)cc1` (stereo not given), the activation is -1.59% (inactive).
For the compound `CC(C)NC(=O)C1(C)CCCCCN1C(=O)c1ccc(-c2ccccc2)cc1` (stereo not given), the activation was -1.12% (inactive).
The value for `COc1ccc(-c2cc3nc(NCCOc4ccccc4)ccn3n2)cc1` was 4.13% (inactive); that for `O=C(c1cc(-c2cccc(O)c2)on1)N1CCc2ccccc2C1` was 11.5% (active); that for `CC(=O)Nc1ccc(CNc2nc(NCCN(C)C)nc3cc(-c4ccccc4)sc23)cc1` was 0.89% (inactive).
The value for `CC(C)Nc1ncnc2c1ncn2[C@H]1CN(Cc2ccncc2)C[C@@H](CO)O1` was 2.39% (inactive); that for `CCc1nc2ccc(C(=O)N(C)CCN(C)C)cn2c1N(CC)CCOC` was -1.01% (inactive); that for `COCc1cccc(-c2csc(C(O)c3ccc(F)cc3)n2)c1` (stereo not given) was -0.9% (inactive).
To `COCCNC(=O)C1(C)CCCN(Cc2cccc(F)c2)C1` (stereo not given) belongs -0.59% (inactive); to `CCCC(=O)N1CCC1(C)C(=O)NS(=O)(=O)c1ccc(Cl)cc1` (stereo not given), -0.17% (inactive); to `COC(=O)c1cc(OCC(=O)NC2CCCc3ccccc32)cc(C(=O)OC)c1` (stereo not given), -1.2% (inactive).
Consider `CC1(Oc2ccccc2-c2ccno2)CCN(Cc2ccc(-c3ccccc3)o2)C1` (stereo not given), for which the activation is -0.57% (inactive).
As to `COc1cc(C2C3=C(CCCC3=O)OC3=C2C(=O)CCC3)ccc1OCC(=O)Nc1ccccc1`, the activation was -1.3% (inactive).
To `Cc1ccccc1S(=O)(=O)NC(=O)C1(C)CCN1C(=O)C1(c2ccccc2)CCCC1` (stereo not given) belongs -0.26% (inactive).
As for `CCOC(=O)c1c(-c2ccccc2)oc2cc(Br)c(O)c(C=O)c12`, the activation was 48% (active).
As for `CN(Cc1ccccc1)C(=O)c1ccc(COc2ccccc2)cc1`, the activation is -0.25% (inactive).
For the compound `COc1ccc(C(=O)OCC(=O)N2CC(=O)Nc3ccccc32)cc1Br`, the activation was 0.65% (inactive).
For the compound `CCCOc1ccc(C(=O)C(CCC(CNCC)C(=O)c2ccc(OCCC)cc2)CNCC)cc1` (stereo not given), the activation was 24.6% (active).
The value for `CC1(C(=O)NS(=O)(=O)c2ccc(C#N)cc2)CCN1C(=O)CC1CCCC1` (stereo not given) was -0.26% (inactive); that for `O=C(O)c1ccccc1-c1cccc2nncn12` was 1.15% (inactive); that for `O=C(Nc1nnc(COc2ccccc2)s1)Nc1ccccc1F` was -0.21% (inactive).
To `CCN(CC)c1ccc(C(=O)N/N=C/c2ccc(N3CCOCC3)cc2)cc1` belongs 26.7% (active); to `O=C(c1cc(C2CCCCN2S(=O)(=O)c2ccccc2)on1)N1CCOCC1` (stereo not given), 0.01% (inactive).
As for `Cc1nc2c(OCc3ccc(Cl)cc3Cl)cccn2c1N(C)CC1CC1`, the activation was -3.94% (inactive).
Turning to `CC(C)c1cccc(-c2csc(C(O)c3ccccc3)n2)c1` (stereo not given), the activation was 5.31% (inactive).
To `CCc1nc2ccc(C(=O)Nc3cccc(OC)c3)cn2c1N(CCC(C)C)CCN(C)C` belongs 0.02% (inactive); to `CC(O)(c1cccc(F)c1)c1nc(-c2ccc3c(c2)OCO3)cs1` (stereo not given), 3.56% (inactive); to `CC(C)Oc1cc(F)ccc1-c1cc(C(=O)Nc2cccc(Cl)c2)[nH]n1`, 0.52% (inactive).
For the compound `CCc1ccc(CNC(=O)C2CCN(c3nnc(C)c4c(C)n(-c5ccc(C)cc5)nc34)CC2)cc1`, the activation is 26.2% (active).
To `COc1ccc(CCCNC(=O)C2Cc3c(-c4cccc(C(N)=O)c4)ccnc3O2)cc1` (stereo not given) belongs -1.12% (inactive); to `CCc1nc2c(OCCc3cccc(OC)c3)cccn2c1N(C)C(=O)c1ccc(C)cc1`, -0.79% (inactive); to `Cc1cc2nc(SCCN3CCOCC3)[nH]c2cc1C`, 3.6% (inactive).
For `COc1ccccc1Nc1ncnc2c1oc1ccccc12`, the activation was 0.07% (inactive).
Regarding `COc1cccc(-c2cnc3c(NC(C)=O)cc(-c4cc(F)ccc4OC)cn23)c1`, the activation is 29.8% (active).
The value for `Cc1ccc(Nc2nnc(SC(C)C(=O)NC3CC3)s2)cc1` (stereo not given) was 1.11% (inactive).
To `O=C(Cc1ccc(-c2ccccc2)cc1)NC(c1ccccc1)c1ccccc1` belongs 9.56% (active); to `CCCn1c(C)cc(/C=C(\C#N)C(=O)OCC(=O)Nc2cc(OC)c(OC)c(OC)c2)c1C`, 1.33% (inactive); to `Cn1c(=O)c2cc(NC(=O)NCCc3cccs3)ccc2n1Cc1cccc(C(F)(F)F)c1`, -0.26% (inactive).
To `COc1ccc(C(C)C)cc1-c1ccc2nncn2c1` belongs 0.08% (inactive); to `CC1CCCC(NC(=O)c2cc(-c3ccncc3)nc3ccccc23)C1C` (stereo not given), 8.93% (active); to `O=C(Cn1cnc2c(nnn2-c2ccccc2)c1=O)N1CCC(Cc2ccccc2)CC1`, 11.7% (active).
For `CCc1nc2c(OCCOc3ccccc3)cccn2c1N(C)C(=O)c1ccc(OC)cc1`, the activation was -0.76% (inactive).
`CC1(C(=O)N/N=C/c2cc3c(cc2Br)OCO3)CC1(Br)Br` (stereo not given): the activation was -3.59% (inactive).
To `CCN(CCN(C)C)C(=O)c1ccc2nc(C)c(N(C)C(=O)CCc3ccccc3)n2c1` belongs 0.87% (inactive); to `O=C(CCCn1c(SCC(=O)c2ccc(F)cc2)nc2ccccc2c1=O)NCc1ccco1`, 29.6% (active).
To `CCc1ccc(CN(C)C(=O)C2CCC(=O)N(Cc3cccc(OC)c3)C2)nc1` (stereo not given) belongs -1.43% (inactive); to `CCOC(=O)c1c(NC(=S)SC)sc(C(=O)N2CCc3ccccc3C2)c1C`, -0.37% (inactive); to `COc1ccc(OC)c(C(O)c2ncc(-c3cccc(C(F)(F)F)c3)[nH]2)c1` (stereo not given), -1.84% (inactive).
Turning to `COc1ccccc1CNC(=O)c1cc(-c2cc(F)ccc2OC)n[nH]1`, the activation is 1.31% (inactive).
With `CC1(Oc2cccc(F)c2)CCN(Cc2ccccc2OC(F)F)C1` (stereo not given), the activation is -1.66% (inactive).
The value for `CC(C)(C)CC(=O)Nc1nc(C(N)Cc2ccc(C(F)(F)F)cc2)cs1` (stereo not given) was 9.49% (active).
To `CCN(CC)CCN(C(=O)c1ccc2c(c1)CCCC2)c1nc2c(OC)cccc2s1` belongs 5.13% (inactive); to `CC(Oc1ccc(Br)cc1)C(=O)NCC(c1ccco1)N1CCCCC1` (stereo not given), 0.14% (inactive); to `CS(=O)(=O)/C(C#N)=C/c1cccn1S(=O)(=O)c1ccc([N+](=O)[O-])cc1`, -0.77% (inactive).
To `Cc1ccccc1CN1C(=O)c2ccccc2Sc2ccc(C(=O)NCCCN3CCOCC3)cc21` belongs 3.09% (inactive); to `C/C(=N\Nc1ccc(Cl)nn1)c1ccccc1O`, -0.38% (inactive).
Turning to `Cc1ccc([C@H]2C[C@H](O)[C@@H](n3cc(COC(=O)c4ccccc4)nn3)CN2C(=O)C2CCCCC2)cc1`, the activation was 9.82% (active).
The value for `CC1(C(=O)NCc2cccc3ccccc23)CCN1Cc1ccc(-c2ccccc2)o1` (stereo not given) was -1.17% (inactive); that for `CCCCCC(O)c1cccc(OCc2ccc3ccccc3n2)c1` (stereo not given) was 8.01% (inactive); that for `COC(=O)C1=C(O)/C(=C/c2ccc(OCC(=O)Nc3ccccc3)cc2)N=C1C` was -2.96% (inactive).
The value for `COc1cccc(C(O)c2nc(-c3ccc(C)c(C)c3)cs2)c1` (stereo not given) was 1.59% (inactive); that for `CN(C)C(=O)c1cccc(-c2cnc3sc(NCc4ccc5c(c4)OCO5)nn23)c1` was 0.82% (inactive); that for `COC(=O)c1sccc1NC(=O)CCC1CCCC1` was 10.9% (active).
To `COc1ccc(Sc2ccc(NC(=O)c3cccc(Cl)c3)cc2C#N)cc1` belongs -0.48% (inactive); to `CCCCC(=O)N(C)c1c(CC)nc2c(OCc3ccc(Cl)cc3Cl)cccn12`, 0.75% (inactive); to `Cc1ccc(SCC(=O)N2CCN(c3ccc(F)cc3)CC2)cc1`, -0.3% (inactive).
